Screen size: about 310,000 compounds; about 14,000 (4.5%) showed an effect of 50% or more. Effects have a minus sign here. The sample holds strong results, similar compounds and a random draw of the others, so the mix is not that of the screen.

The values that follow come from PMC4336329 (PLoS ONE, 2015).
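Also: peak tail current of the secondary pulse compared with the same well before compound.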

For this assay, the target named is human ether-à-go-go-related gene (hERG) potassium channel (human, UniProt Q12809). Briefly: primary screen, population patch clamp on CHO cells stably expressing hERG; higher = less effect of the substance.
Chain of human ether-à-go-go-related gene (hERG) potassium channel (Q12809 whole entry, looked up): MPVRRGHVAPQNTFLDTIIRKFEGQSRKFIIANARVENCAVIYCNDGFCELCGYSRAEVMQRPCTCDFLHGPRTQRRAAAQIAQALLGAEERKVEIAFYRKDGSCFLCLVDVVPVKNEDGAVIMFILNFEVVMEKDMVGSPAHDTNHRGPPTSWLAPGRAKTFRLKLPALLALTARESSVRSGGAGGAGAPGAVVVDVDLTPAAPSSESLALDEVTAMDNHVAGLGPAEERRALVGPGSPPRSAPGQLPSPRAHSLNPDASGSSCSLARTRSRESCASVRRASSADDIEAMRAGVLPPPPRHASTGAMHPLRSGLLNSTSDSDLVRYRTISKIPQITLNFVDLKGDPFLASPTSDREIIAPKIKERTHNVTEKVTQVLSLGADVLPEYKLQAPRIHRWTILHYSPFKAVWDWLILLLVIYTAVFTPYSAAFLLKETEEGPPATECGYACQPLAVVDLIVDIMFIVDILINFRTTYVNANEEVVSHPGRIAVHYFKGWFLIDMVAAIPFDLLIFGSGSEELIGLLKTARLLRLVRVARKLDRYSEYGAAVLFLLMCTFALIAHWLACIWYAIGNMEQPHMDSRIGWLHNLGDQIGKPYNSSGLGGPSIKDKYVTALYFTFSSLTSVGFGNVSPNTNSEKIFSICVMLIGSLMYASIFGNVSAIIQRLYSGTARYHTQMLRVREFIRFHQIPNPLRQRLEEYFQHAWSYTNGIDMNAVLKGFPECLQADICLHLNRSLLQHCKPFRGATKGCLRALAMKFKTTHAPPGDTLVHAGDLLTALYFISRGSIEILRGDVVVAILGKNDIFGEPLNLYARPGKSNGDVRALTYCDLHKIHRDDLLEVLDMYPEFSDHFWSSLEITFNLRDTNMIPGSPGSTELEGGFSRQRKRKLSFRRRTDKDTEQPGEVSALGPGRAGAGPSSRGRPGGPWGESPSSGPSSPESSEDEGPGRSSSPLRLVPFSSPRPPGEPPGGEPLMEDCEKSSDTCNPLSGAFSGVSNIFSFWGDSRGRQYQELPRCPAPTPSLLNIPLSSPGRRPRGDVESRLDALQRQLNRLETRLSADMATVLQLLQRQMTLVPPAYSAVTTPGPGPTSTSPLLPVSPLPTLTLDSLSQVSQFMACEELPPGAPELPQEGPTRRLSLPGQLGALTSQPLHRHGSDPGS
In the case of `CCC(=O)Nc1cc(-c2cc3ccccc3oc2=O)ccc1OC`, the “hERG current change (%, negative = inhibition) at 10uM” value is listed as -29.6%.

Regarding `COc1ccc(OC)c(NC(=O)c2ccccc2SC)c1`, the “hERG current change (%, negative = inhibition) at 10uM” value is -40.2%.

Take `O=C(Cc1cccs1)Nc1ccccc1-c1nc2ccccc2[nH]1`: the “hERG current change (%, negative = inhibition) at 10uM” value stood at 19.7%.

On to `CCCCCn1c(=O)c(C(=O)OCC)c(Cl)c2ccccc21`, for which the “hERG current change (%, negative = inhibition) at 10uM” value is recorded as -73.8%.

As to `Cc1nc2c(-c3ccccc3)cnn2c(N2CCOCC2)c1C`, the “hERG current change (%, negative = inhibition) at 10uM” value is recorded as 11.8%.

With `C/C(=N\NC(=O)c1cccc(Br)c1)c1cccc(NC(=O)c2ccc(C)o2)c1`, the “hERG current change (%, negative = inhibition) at 10uM” value stood at -6.46%.

Take `COc1ccc(CC(=O)N2CCN(c3ccccc3)CC2)cc1OC`: the “hERG current change (%, negative = inhibition) at 10uM” value was determined as 18.4%.

Consider `Cc1ccc(C)c(C(=O)C(C)OC(=O)CN2C(=O)NC3(CC(C)CC(C)(C)C3)C2=O)c1` (centres unmarked), for which the “hERG current change (%, negative = inhibition) at 10uM” value was 23.2%.

Consider `Cc1cccc(C)c1OCc1cc(C(=O)N2CCN3CCCC3C2)no1` (centres unmarked), for which the “hERG current change (%, negative = inhibition) at 10uM” value is recorded as -19.5%.

For `CCOC(=O)C1CCN(S(=O)(=O)c2ccc(CNC(=O)c3ccccc3)s2)CC1`, the “hERG current change (%, negative = inhibition) at 10uM” value was -50.3%.

For `CCC1(c2ccccc2)NC(=O)N(CC(=O)Nc2ccccc2N2CCCC2)C1=O` (centres unmarked), the “hERG current change (%, negative = inhibition) at 10uM” value was 1.38%.

For the compound `COc1cc(CN2CCCC(C(=O)c3ccccc3SC)C2)cc(OC)c1` (centres unmarked), the “hERG current change (%, negative = inhibition) at 10uM” value is on record as -74.4%.

`COc1cc(C(=O)N/N=C/c2cc([N+](=O)[O-])cs2)cc(OC)c1OC`: the “hERG current change (%, negative = inhibition) at 10uM” value is -8.26%.

As for `CSCC(=O)NC1CCCc2c1cnn2-c1ccc(C)c(C)c1` (centres unmarked), the “hERG current change (%, negative = inhibition) at 10uM” value was -28%.

On to `CCn1nc(C(=O)NNC(=O)COc2ccc(OC)cc2)c2ccccc2c1=O`, for which the “hERG current change (%, negative = inhibition) at 10uM” value is reported as -23.4%.

Turning to `N=c1c(C(=O)NCc2ccc3c(c2)OCO3)cc2c(=O)n3ccccc3nc2n1CC1CCCO1` (centres unmarked), the “hERG current change (%, negative = inhibition) at 10uM” value is listed as -79.5%.

With `CC(=O)N(CCc1ccccc1C)Cc1cc2ccc(C)cc2[nH]c1=O`, the “hERG current change (%, negative = inhibition) at 10uM” value is recorded as -18.3%.

For the compound `CC(C)C(=O)N1CCN(c2ccccc2NC(=O)c2cc([N+](=O)[O-])ccc2N2CCOCC2)CC1`, the “hERG current change (%, negative = inhibition) at 10uM” value is on record as -67.2%.

For the compound `CCN1CCN(C(c2cccs2)C(C)NC(=S)NC2CCCCC2)CC1` (centres unmarked), the “hERG current change (%, negative = inhibition) at 10uM” value is reported as -60.8%.

With `Cc1ccc(C(C)C)c(OCC(O)CN2CCOCC2)c1` (centres unmarked), the “hERG current change (%, negative = inhibition) at 10uM” value is reported as -2.99%.

`CC(C)Oc1ccc(C(=O)NCC(=O)OCC(=O)N(C)Cc2cccs2)cc1`: the “hERG current change (%, negative = inhibition) at 10uM” value is listed as -15.9%.

For the compound `COc1ccc(CNCCNC(=O)c2nonc2N)cc1OC.Cl`, the “hERG current change (%, negative = inhibition) at 10uM” value was determined as -24.8%.

Take `CCn1c(SC(C)C)nnc1C1CCN(S(=O)(=O)c2ccc(OC)cc2)CC1`: the “hERG current change (%, negative = inhibition) at 10uM” value is given as -20.6%.

In the case of `CCN(CC)c1cc(C)c2cc(NC(=O)c3ccccc3F)ccc2n1`, the “hERG current change (%, negative = inhibition) at 10uM” value is -81.3%.

On to `O=C(O)C/C(=C\c1ccc(Cl)cc1)c1nc2ccccc2o1`, for which the “hERG current change (%, negative = inhibition) at 10uM” value worked out at 6.78%.

As for `COc1ccc(OC)c2c1cc(C(=O)N[C@@H](C)C(=O)N[C@@H](C(=O)O)c1ccccc1)n2C`, the “hERG current change (%, negative = inhibition) at 10uM” value is given as 19.2%.

Regarding `CC(Sc1nnc(COc2ccc(Cl)cc2)n1Cc1ccccc1)C(=O)O` (centres unmarked), the “hERG current change (%, negative = inhibition) at 10uM” value is given as 3.06%.

For `NC(=S)N/N=C1\c2ccccc2-c2c(C(=O)O)cccc21`, the “hERG current change (%, negative = inhibition) at 10uM” value amounted to 12.7%.

Consider `CCOc1cc(N2CCOCC2)c(OCC)cc1NC(=O)CN1C(=O)NC2(CCCCC2)C1=O`, for which the “hERG current change (%, negative = inhibition) at 10uM” value is given as -69.7%.

With `COc1ccc2c(c1)CCCN2C(N)=O`, the “hERG current change (%, negative = inhibition) at 10uM” value was found to be 17.4%.

As for `O=C(NNC(=O)c1ccc(Br)s1)NC1CCCCC1`, the “hERG current change (%, negative = inhibition) at 10uM” value is on record as 28.1%.

As for `CC(OC(=O)c1cccc([N+](=O)[O-])c1)C(=O)NCc1ccc2c(c1)OCO2` (centres unmarked), the “hERG current change (%, negative = inhibition) at 10uM” value turned out to be -11.4%.

Take `O=C(CCN1C(=O)COc2ccccc21)NCCN1CCN(c2ccccc2F)CC1`: the “hERG current change (%, negative = inhibition) at 10uM” value was -33.5%.

On to `O=C(c1ccc(OC2CCN(Cc3ccccn3)CC2)cc1)N1CCCCCC1`, for which the “hERG current change (%, negative = inhibition) at 10uM” value is -14.9%.

As for `CCCCCCC1CC(CC(=O)Nc2ccc([N+](=O)[O-])cc2)C(=O)O1` (centres unmarked), the “hERG current change (%, negative = inhibition) at 10uM” value amounted to -12.4%.

As to `Cc1ccc(C)c(N(CC(=O)NC2CCCC2)S(=O)(=O)c2ccccc2)c1`, the “hERG current change (%, negative = inhibition) at 10uM” value is reported as 19.9%.

As for `Cc1ccccc1NC(=O)CN1CCC(C(=O)c2ccc3c(c2)OCCO3)CC1`, the “hERG current change (%, negative = inhibition) at 10uM” value is -44.5%.

Consider `Cl.Clc1ccccc1CSc1nnc([C@@H]2CCCN2)o1`, for which the “hERG current change (%, negative = inhibition) at 10uM” value is given as 15.1%.

As to `Cc1[nH]c2ccccc2c1C(=O)CN1CC(C)CC(C)C1` (centres unmarked), the “hERG current change (%, negative = inhibition) at 10uM” value is given as 0.738%.

Regarding `Nc1cc(-c2ccc(Cl)cc2)nn1S(=O)(=O)c1ccc(Cl)cc1`, the “hERG current change (%, negative = inhibition) at 10uM” value amounted to 19.1%.

With `COCCOC(=O)C1=C(C)OC(N)=C(C#N)C1c1ccc2c(c1)OCO2` (centres unmarked), the “hERG current change (%, negative = inhibition) at 10uM” value is listed as -0.292%.

Take `CCOC(=O)C1(CCOc2ccccc2)CCN(Cc2cnc(C)s2)CC1`: the “hERG current change (%, negative = inhibition) at 10uM” value is recorded as -62.4%.

For the compound `CCN(CC(=O)Nc1ccccc1SC)Cc1nc2ccccc2c(=O)[nH]1`, the “hERG current change (%, negative = inhibition) at 10uM” value is -23.9%.

Turning to `COc1ccc(/C(N)=N/OC(=O)c2ccc([N+](=O)[O-])c(C)c2)cc1OC`, the “hERG current change (%, negative = inhibition) at 10uM” value is recorded as -16.5%.
